The text below walks through data of PubChem BioAssay (NCI).

Some test systems named below: NCI-H23 lung; NCI-H226 lung; NCI-H322M lung; HOP-62 NSCLC; NCI-H460 lung; HOP-92 NSCLC; NCI-H522 lung; A549/ATCC NSCLC; 786-0 renal; COLO 205 colon; DU-145 prostate; K-562 leukemia; MALME-3M melanoma; MDA-MB-231 breast; RXF 393 renal; SF-268 CNS; SF-295 CNS; SF-539 CNS; UACC-257 melanoma; M14 melanoma.
Common to all, as to test: NCI-60 one-dose screen, 48 h (100 = growth as untreated, 0 = no growth, -100 = all killed)
Details in all cases: 10 µM unless noted

The panel holds about 83,000 compounds, 20% with a hit somewhere; the sample as a whole holds those more often.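 Treatment: one concentration, 48 hours, 96-well format. Scoring: percent growth, with anything below 10 considered active.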 A number with no mark means an inactive call. The source made the active and inactive calls.

For `COCCOc1ccc2ncc(C#Cc3cncc(C(=O)Nc4ccc(CN5CCN(C)CC5)c(C(F)(F)F)c4)c3)n2n1`, the growth in the test on NCI-H23 lung was -48.7% (active); in the test with NCI-H226 lung, -12.7% (active); with NCI-H322M lung it was 18.7%; with HOP-62 NSCLC, 18.4%; with NCI-H460 lung, 0.556% (active); in the test with HOP-92 NSCLC it was -44.1% (active). The growth with NCI-H522 lung was -56.4% (active); in the test on A549/ATCC NSCLC it was 10.3%; in the test with 786-0 renal it was -15.3% (active); in the test with COLO 205 colon, -32.7% (active); in the test on DU-145 prostate, 7.72% (active); in the test with K-562 leukemia it was -18% (active). Besides, the growth in the test on MALME-3M melanoma is -72.3% (active); in the test on MDA-MB-231 breast, -28.5% (active); in the test on RXF 393 renal it was -91.2% (active); in the test with SF-268 CNS, -19.6% (active); in the test on SF-295 CNS it was 31%; with SF-539 CNS, 8.57% (active). Besides, the values for the growth with UACC-257 melanoma and in the test on M14 melanoma were 28.1% and -90.5% (active), respectively.
With `O=C1[C@H]2Cc3c([nH]c4ccccc34)[C@H](c3ccc(Cl)cc3)N2C(=O)CN1C1CCN(CC2CCCCC2)CC1`, the growth was 75.8% in the test on NCI-H23 lung; 88.2% in the test on NCI-H226 lung; 93.6% with NCI-H322M lung; 79.7% in the test with HOP-62 NSCLC; 35.5% in the test on NCI-H460 lung; 70.5% in the test on HOP-92 NSCLC. Moreover, the growth with NCI-H522 lung is 71.5%; in the test with A549/ATCC NSCLC it was 64.4%; in the test with 786-0 renal, 75%; with COLO 205 colon, 51.4%; in the test on DU-145 prostate it was 74.6%; in the test on K-562 leukemia it was 6.81% (active). Besides, the growth in the test on MALME-3M melanoma is 45.8%; with MDA-MB-231 breast it was 87%; with RXF 393 renal it was 45.8%; in the test on SF-268 CNS, 60.2%; in the test with SF-295 CNS, 97.4%; with SF-539 CNS, 66.2%. The growth with UACC-257 melanoma is 75.1%; in the test on M14 melanoma it was -56% (active).
Regarding `Cc1ccc(-c2cc3nc(C(Cl)Cl)nc(-c4ccc(S(=O)(=O)N(C)C)cc4)n3n2)cc1`, the growth was 90.9% in the test on NCI-H23 lung; 87.7% with NCI-H226 lung; 107% in the test on NCI-H322M lung; 77.9% in the test with HOP-62 NSCLC; 93.5% in the test on NCI-H460 lung; 128% in the test with HOP-92 NSCLC. In addition, the growth was 89.7% in the test on NCI-H522 lung; 88.4% in the test on A549/ATCC NSCLC; 97.9% in the test with 786-0 renal; 98.1% with COLO 205 colon; 85.3% with DU-145 prostate; 41% in the test with K-562 leukemia. The growth in the test on MALME-3M melanoma was 100%; with MDA-MB-231 breast, 95.1%; with RXF 393 renal, 90.1%; in the test on SF-268 CNS, 98.7%; with SF-295 CNS it was 86.2%; with SF-539 CNS, 80.3%. For the same compound, the growth is 100% with UACC-257 melanoma and 93.1% in the test on M14 melanoma.
Consider `Cc1[nH]c(C(=O)Nc2ccccc2OCc2cccc(C(=O)NC3CCCNC3)c2)c(Cl)c1Cl` (stereo not given), for which the growth is -76.7% (active) in the test on NCI-H23 lung; 73.3% in the test with NCI-H226 lung; -93.7% (active) with NCI-H322M lung; -42.2% (active) in the test with HOP-62 NSCLC; -68.5% (active) in the test with NCI-H460 lung; 47.9% with HOP-92 NSCLC. Besides, the growth in the test on NCI-H522 lung is -50.9% (active); in the test with A549/ATCC NSCLC it was -52.6% (active); in the test with 786-0 renal, -71.6% (active); in the test on COLO 205 colon, -33.2% (active); in the test on DU-145 prostate it was -89% (active); with K-562 leukemia, -38.9% (active). Also, the growth is -68.4% (active) with MALME-3M melanoma; -68% (active) with MDA-MB-231 breast; -69.4% (active) in the test on RXF 393 renal; 25.1% with SF-268 CNS; -87.9% (active) with SF-295 CNS; -84.6% (active) in the test on SF-539 CNS. The growth is 94.6% in the test on UACC-257 melanoma and -87% (active) with M14 melanoma.
As for `C#CCOc1ccccc1/C=N/Nc1nc(-c2ccc(Cl)cc2)cs1`, the growth with NCI-H23 lung is 83.3%; with NCI-H226 lung it was 82.8%; in the test with NCI-H322M lung it was 90.6%; in the test on HOP-62 NSCLC it was 96%; in the test on NCI-H460 lung, 97.7%; in the test with HOP-92 NSCLC, 88.2%. The growth in the test with NCI-H522 lung was 87.8%; in the test on A549/ATCC NSCLC it was 101%; in the test on 786-0 renal it was 102%; in the test on COLO 205 colon, 109%; with DU-145 prostate, 104%; in the test on K-562 leukemia, 86.2%. For the same compound, the growth with MALME-3M melanoma was 97.2%; in the test with MDA-MB-231 breast it was 86.4%; in the test on RXF 393 renal it was 102%; in the test with SF-268 CNS, 98.9%; in the test with SF-295 CNS, 109%; in the test with SF-539 CNS it was 89.5%. The growth in the test with UACC-257 melanoma is 102%; with M14 melanoma it was 94%.
With `O=C(/C=C/c1cccc(F)c1)c1cccc(OCCCCOc2cccc(C(=O)/C=C/c3cccc(F)c3)c2)c1`, the growth with NCI-H23 lung was 102%; in the test on NCI-H226 lung it was 103%; in the test on NCI-H322M lung, 102%; in the test on HOP-62 NSCLC it was 114%; in the test on NCI-H460 lung, 100%; in the test with HOP-92 NSCLC, 139%. Also, the growth was 93.4% in the test on NCI-H522 lung; 104% with A549/ATCC NSCLC; 106% in the test with 786-0 renal; 117% with COLO 205 colon; 107% with DU-145 prostate; 100% in the test on K-562 leukemia. The growth was 101% in the test with MALME-3M melanoma; 95.9% in the test with MDA-MB-231 breast; 107% in the test on RXF 393 renal; 99.7% in the test with SF-268 CNS; 105% in the test on SF-295 CNS; 110% with SF-539 CNS. In addition, the growth was 105% in the test on UACC-257 melanoma and 103% in the test with M14 melanoma.
With `O=C(CCCCCCN1CC(=O)N2[C@@H](c3ccc(Cl)s3)c3[nH]c4ccccc4c3C[C@H]2C1=O)NO`, the growth was 41.1% in the test with NCI-H23 lung; 68.6% in the test on NCI-H226 lung; 46% with NCI-H322M lung; 61.5% with HOP-62 NSCLC; 39.4% in the test on NCI-H460 lung; 34.6% in the test on HOP-92 NSCLC. Further, the growth in the test with NCI-H522 lung is 3.19% (active); in the test on A549/ATCC NSCLC, 73.4%; in the test with 786-0 renal it was 81.1%; with COLO 205 colon, 54%; with DU-145 prostate it was 57.9%; in the test with K-562 leukemia, 27.5%. Besides, the growth in the test on MALME-3M melanoma is 21.9%; with MDA-MB-231 breast, 43.8%; in the test on RXF 393 renal, 37.7%; in the test on SF-268 CNS, 81.6%; with SF-295 CNS, 37.1%; in the test on SF-539 CNS, 40.9%. The growth in the test with UACC-257 melanoma was 53.4%; with M14 melanoma, 51.8%.
